The panel holds about 83,000 compounds, 20% with a hit somewhere; the sample as a whole holds those more often.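 Negative percent growth values reflect cell death: -40 means 40% of the cells present at the start died, and -100 means all died.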 Values without a mark were called inactive. Active and inactive are the calls of the source. How the source made its calls: active means growth percent below 10; inactive means the rest.
Tested on: HL-60(TB) leukemia
Assay: NCI-60 one-dose screen, 48 h (100 = growth as untreated, 0 = no growth, -100 = all killed)
Conditions: 10 µM unless noted

Row | Structure (SMILES) | growth
1 | NCCN1CCNCC1 | 97.6%
2 | O=C(Cn1ccnc1)Nc1ccc(-c2nc3ccccc3s2)cc1 | 77.3%
3 | CC(C)[C@]12O[C@H]1[C@@H]1O[C@]13[C@]1(O[C@H]1C[C@H]1C4=C(CC[C@@]13C)C(=O)OC4)[C@@H]2OC(=O)CN(C)C | -24.3% (active)
4 | CS(=O)(CCCCN=C=S)=NC(=O)c1c(F)c(F)c(F)c(F)c1F (configuration not stated) | 72.5%
5 | CNC(=O)c1cc(COc2nnc(Nc3ccc(Cl)cc3)c3ccoc23)ccn1 | 120%
6 | CSc1ncnc2c1ncn2C1CCCO1 (configuration not stated) | 99.9%
7 | CC[C@H](Nc1nc(N)nc(C2CC2)c1C#N)c1nc2cccc(NCc3ccc(C(=O)NO)cc3)c2c(=O)n1-c1ccccc1 | -19.3% (active)
8 | CCN1CCN(C(=O)[C@@]2(C)CC[C@]3(C)CC[C@]4(C)C(=CC(=O)[C@@H]5[C@@]6(C)CC[C@H](OCCC#N)C(C)(C)[C@@H]6CC[C@]54C)[C@@H]3C2)CC1 | 90.3%
9 | O=C(NCc1ccccc1)C(Cl)Cl | 95.9%
10 | CSc1ccccc1C#C/C=C\C#Cc1ccccc1N1CCCCC1=O | 107%
11 | COc1ccc(-c2nc3ccccn3c2-c2nc3ccc(Cl)cc3[nH]2)cc1 | 74.8%
12 | COc1ccc(C2CCCCC2=O)cc1 (configuration not stated) | 122%
13 | COc1ccc(C(=O)C(CN(C)C)CN(C)C)cc1 | 3.54% (active)
14 | O=C(Nc1ccccc1C(=O)N/N=C(\c1ccccc1)c1ccccn1)c1ccccc1 | -24.1% (active)
15 | Cc1ccc(NC(=S)N2CCOCC2)cc1C | 103%
16 | Nc1cc(NN=C(c2ccc(O)cc2)c2ccc(O)cc2)c([N+](=O)[O-])cc1[N+](=O)[O-] | 66.4%
17 | CC1(CO)CCCC1NCCNC1CCCC1(C)CO (configuration not stated) | 95.2%
18 | O=C(NNC(=S)Nc1ccccc1)c1ccc(Nc2ncnc3c2cnn3-c2cccc(Br)c2)cc1 | 111%
19 | O=C(O)C(=O)O | 151%
20 | C=CC(C)(O)CC/C=C(\CO)C(=O)OC1C(C)OC(O[C@](C)(C=C)CC/C=C(\CO)C(=O)O[C@H]2C[C@@]3(C(=O)OC4OC(CO)C(O)C(O)C4OC4OC(C)C(OC5OC(CO)C(O)C5O)C(OC5OC(CO)C(O)C(O)C5O)C4O)C(CC2(C)C)C2=CCC4[C@@]5(C)CC[C@H](OC6OC(COC7OC(C)C(O)C(O)C7OC7OCC(O)C(O)C7O)C(O)C(O)C6NC(C)=O)C(C)(C)C5CC[C@@]4(C)[C@]2(C)C[C@H]3O)C(O)C1O (some centres not stated) | -52.5% (active)
21 | C#CCn1cc(C=C2C(=O)NC(=O)NC2=O)c2cc(Cl)ccc21 | 59.9%

Row | Structure (SMILES) | growth
22 | O=c1nc(Nc2nc3ccccc3s2)[nH]c(=O)c2ccccc12 | 94.4%
23 | O=C(CN1C(=O)NC(c2ccccc2)(c2ccccc2)C1=O)c1ccc(N2CCCC2)cc1 | 85.5%
24 | CN1CCN(c2ccc(OC(F)(F)F)c(Nc3ncc4c(n3)-c3c(c(C(N)=O)nn3CCO)CC4)c2)CC1 | -20.5% (active)
25 | Cn1ncc2c(Nc3ccccc3Cl)nc(Cl)nc21 | 96.1%
26 | CC(=O)NC(O)C(Cl)Cl (configuration not stated) | 105%
27 | COc1cc(C(=O)c2cc(C)c3[nH]c4ccc(C)cc4c3c2C)cc(OC)c1OC | -2.6% (active)
28 | C(=N\Nc1ccccn1)/c1ccccn1 | 12.3%
29 | COC(=O)c1ccc(NC(=O)CSc2nc(-c3ccc(F)cc3)nc3ccccc23)cc1 | 94.3%
30 | N#CN1CC[C@H](C(=O)Nc2ncc(-c3ccccc3)s2)C1 | -23.2% (active)
31 | CCC1=C(c2ccc(OC)cc2)C(C)(C)Oc2cc(O)c(CN3CCCC3)cc21 | 85%
32 | COC(=O)C1=C(C(=O)ON)C2C=CC1(C(Cc1ccccc1)Nc1ccccc1)O2 (configuration not stated) | 18.9%
33 | Nc1ccc(Oc2c(F)c(F)c(Oc3ccc(N)cc3)c(F)c2F)cc1 | 76.9%
34 | Cc1c(O)cc(-c2cnc(Nc3ccccc3)s2)c(O)c1C | 101%
35 | COc1cc2cc(NCc3ccc(F)cc3)nc(C)c2cc1OC | 31.7%
36 | COc1ccc(-c2nc3sccn3c2-c2ccnc(NCCCNS(=O)(=O)c3ccc(C)cc3)n2)cc1 | 0.661% (active)
37 | CC/C(=C(/c1ccc(O)cc1)c1ccc(OCCN2CCCCC2)cc1)c1ccc(OC)cc1 | 81.6%
38 | O=C(O)CCC(NC(=O)OCc1ccccc1)C(=O)O (configuration not stated) | 108%
39 | CCOC(=O)c1cc2c(n1Cc1cc(OC)c(OC)c(OC)c1)-c1oncc1CCC2 | -8.69% (active)
40 | O=C1NC(=O)C(=Cc2cc(-c3ccc(Cl)cc3)n(-c3ccccc3)n2)C(=O)N1 | 89.5%
41 | COCCOc1cc2ncnc(N3CCN(c4cc(S(C)(=O)=O)c(C)cc4Cl)CC3)c2cc1OCCOC | 97.4%
42 | Cc1cnc(C(=O)Nc2nc3ccc(S(=O)(=O)Nc4ccc(C5(C(F)(F)F)CC5)cc4)cc3[nH]2)cn1 | -25.1% (active)

Row | Structure (SMILES) | growth
43 | N#Cc1ncc(-c2ccc(C(F)(F)F)cc2)c(NCc2cc(C(F)(F)F)cc(C(F)(F)F)c2)n1 | -0.911% (active)
44 | C/C(Cc1ccc(Cl)cc1)=C(\c1ccc(OCCN2CCCCCC2)cc1)c1ccc(OC(=O)c2ccccc2)cc1 | 23.1%
45 | CC1=C([Se]CC(OC(=O)[C@@H](CSSC(C)(C)C)NC(=O)OC(C)(C)C)C(=O)NC(C)(C)C)C(=O)c2ccccc2C1=O (some centres not stated) | -2.66% (active)
46 | Cc1ccc2[nH]c(=O)c3c(c2c1)OC(N)=C(C#N)C31C(=O)c2cccc3cccc1c23 (configuration not stated) | 98.6%
47 | C=CC1=NC(C)(C)CC(C)O1 (configuration not stated) | 96.7%
48 | CCNC(=O)c1[nH]cc(-c2ccc(OC)cc2)c1-c1cc(OC)cc(OC)c1 | 82.1%
49 | O=C1Nc2ccccc2/C1=N/N=C/c1c[nH]c2ccccc12 | 86.2%
50 | Clc1ccc(-c2nc(-c3cccs3)no2)cc1 | 108%
51 | S=c1c2ncccc2c(-c2ccccn2)nn1Cc1ccccn1 | 71.6%
52 | CCN(CC)CCn1c2ccc(OC)cc2c2sc3cc(OC)ccc3c(=O)c21 | 7.58% (active)
53 | CC(C)CCCC(=O)O | 109%
54 | COc1ccc2[nH]c(O)c(/C=c3/cc4c(c(-c5ccc(F)cc5)n3)=Nc3ccccc3-4)c2c1 | 92.5%
55 | CCOC(=O)c1nn(CC(O)c2ccccc2)c(NC(=O)Nc2cccc(F)c2)c1C (configuration not stated) | 108%
56 | COc1cc(/C=C/C(=O)c2ccccc2O)ccc1OCCCOc1cc2c(cc1OC)C(=O)N1CCC[C@H]1C=N2 | -27.4% (active)
57 | CC(=O)OC1Oc2ccccc2-c2oc(=O)c(-c3cc4ccc(N(C)C)cc4oc3=O)cc21 (configuration not stated) | -9.4% (active)
58 | CCN1C(=S)N(c2ccccc2)C2C1NN=c1s/c(=C3\C(=O)N(C(C)C)c4ccccc43)c(=O)n12 (configuration not stated) | 96.6%
59 | C=C1C(=O)O[C@H]2[C@H]1CC/C(COC(=O)NCc1ccc(Cn3c(=O)sn(CCCI)c3=O)cc1)=C\CC[C@@]1(C)O[C@@H]21 | -9.41% (active)
60 | O=Cc1nc2ccccc2[nH]1 | 98%
61 | CN(C)CCCNc1c2ccccc2nc2ccccc12 | 72.8%
62 | CN(C)CCCNc1nn2c(=O)c3ccccc3nc2c2ccccc12 | 26.9%
63 | FCc1nc2nc(Cl)c(Cl)nc2[nH]1 | 102%

Row | Structure (SMILES) | growth
64 | O=C(/C=C/c1c(Cl)nc2sccn12)c1ccc(F)c(F)c1 | 78.3%
65 | COc1ccc(Nc2nccc(Nc3ccc4[nH]ncc4c3)n2)cc1 | 59.6%
66 | CCN(CC)CCNc1ccc([N+](=O)[O-])c2sc3ccccc3c(=O)c12 | 17%
67 | O=C(NCCNc1nccc(-c2c(-c3cccc(O)c3)nc3sccn23)n1)Nc1cccc(C(F)(F)F)c1 | 36.4%
68 | O=C(CCCSc1nc(-c2ccccc2)cc(-c2ccccc2)n1)NO | -26.2% (active)
69 | CC(=O)c1ccc2oc(=O)n(Cc3ccc(C#N)cc3)c(=O)c2c1 | 109%
70 | Cc1cc(Nc2nc(N[C@@H](C)c3ncc(F)cn3)ncc2Cl)n[nH]1 | 54.2%
71 | CC1OC(OC2C(OC3CCC4(C)C(CCC5(C)C4CC=C4C6CC(C)(C)CCC6(CO)C(O)CC45C)C3(C)C)OC(C(=O)O)C(OC3OC(COC4OC(CO)C(O)C(O)C4O)C(O)C(O)C3O)C2O)C(O)C(O)C1O (configuration not stated) | -73% (active)
72 | CO[C@H]1CC(c2ccc[nH]2)=N[C@]12O[C@@H](C)C[C@@H]1CCCCCCCc3ccc([nH]3)[C@H]12 | 17.5%
73 | COc1ccc(C(C#N)=C2C=CC(=NO)C=C2)cc1 | 52.4%
74 | C=C(Cl)[C@@](Cl)(CBr)CC[C@@H](Br)C(C)(C)Cl | -68.1% (active)
75 | O=C(Cn1cncn1)Nc1ccc(-c2nc3ccccc3s2)cc1 | 102%
76 | CC1(C)NCCC[C@]2(C)[C@H]3CC=C4[C@@H]5C[C@](C)(COC(=O)c6ccccc6C(=O)O)CC[C@]5(C)CC[C@@]4(C)[C@]3(C)CC[C@@H]12 | 65.3%
77 | CC1=C(C(=O)OCC2CCN(C(=O)OC(C)(C)C)CC2)[C@H](c2cccc(Br)c2)C2=C(CC(C)(C)CC2=O)N1 | -17.1% (active)
78 | CCN(CC)CCOc1ccc(/C(=C(\C)c2ccc(F)c(OC)c2)c2ccc(Cl)cc2)cc1 | -27.9% (active)
79 | COC(=O)c1oc2c(C(=O)/C=C/c3ccc(OC)cc3)c(OCCCN3CCCCC3)ccc2c1C | -54.7% (active)
80 | COC1(OC)C2(Cl)CCC1(Cl)C(Cl)=C2Cl | 139%
81 | O=C1Nc2ccccc2/C1=C/c1ccc[nH]1 | 103%
82 | Brc1ccc(Nc2nc(Nc3cnc4ccccc4c3)c3[nH]cnc3n2)cc1 | 92.9%

From PubChem BioAssay (NCI)
